# Reference: PubChem BioAssay (Tox21)
# The source made the active and inactive calls. Calls come from the whole dose curve; as a rule, active = well fitted activation curve with a large enough effect in the repeat runs; inconclusive = weak or mixed curves; inactive = flat fitted curve, though single readings scatter.
# Target: KiSS-1 receptor (Homo sapiens) (UniProt Q969F8)
# Test: Human kisspeptin (KISS1R) small molecule agonists, calcium flux assay in KISS1R-HEK293 cells (AID 1920064)
# Settings: KISS1R-HEK293, calcium flux fluorescence, agonist; series mostly up to 76.8 µM; activation: at the top concentration
# From the text: National Center for Advancing Translational Sciences [NCATS]
# Division of Preclinical Innovation [DPI]
# U.S. Environmental Protection Agency [EPA]
# National Institutes of Environmental Health Sciences [NIEHS]
# National Toxicology Program [NTP]
# U.S. Food and Drug Administration [FDA]
# Kisspeptin and its receptor KISS1R play key roles in mammalian reproduction due to their involvement in the onset of puberty and control of the hypothalamic-pituitary-gonadal axis such as regulates GnRH release from the hypothalamus. The kisspeptin/KISS1R system also plays a direct role in peripheral organs (including the ovary, testis, uterus, and placenta) and is implicated in reproductive diseases such as miscarriage and polycystic ovary syndrome (PCOS). Abnormal KISS1R activity is associated with abnormal puberty, infertility, endometriosis, and hormone-dependent tumors. The KISS1 receptor (KISS1R, also called GPR54), a G-protein-coupled receptor (GPCR), acts (through phospholipase C) to increase intracellular inositol trisphosphate and then release intracellular calcium stores. Cell-based KISS1R-HEK293 assay is using HEK293 cells that have been genetically engineered to express the human KISS1R, which activity can be measured by calcium signaling. A compound/drug can activate (agonist) KISS1R that can be monitored by levels of intracellular calcium.
# KISS1R-HEK293 cells developed by Codex Corp contain human KISS1R gene, which was stably integrated into HEK 293 cells. The compound activation can be detected by fluorescence intensity via calcium flux assay. This cell line has been used to screen the Tox21 10K compound library to identify agonists of KISS1R.
# KISS1R-Hek293 cells were dispensed at 1500 cells/4uL/well in 1536-well black wall/clear bottom plates using a multidrop dispenser. After the assay plates were incubated at a 37 C/5% CO2 incubator for 18 hours, 4 microL of Calcium Dye Solution was added to each well. The plates were incubated at 37 C for 1 hour. And then 23 nL of compounds dissolved in DMSO, positive controls, or DMSO only was transferred to the assay plate by a pin tool station. The fluorescence intensity in the plates was measured using FDSS 7000EX kinetic plate reader with a filter set of Ex/Em=480/540 for 3 min at 1 sec intervals. Each test compound was measured at 15 concentrations and in triplicates.
# % is set by controls: 0 for no effect and ±100 for the full control effect.
# Chain of KiSS-1 receptor (Homo sapiens) (Q969F8 whole entry, looked up): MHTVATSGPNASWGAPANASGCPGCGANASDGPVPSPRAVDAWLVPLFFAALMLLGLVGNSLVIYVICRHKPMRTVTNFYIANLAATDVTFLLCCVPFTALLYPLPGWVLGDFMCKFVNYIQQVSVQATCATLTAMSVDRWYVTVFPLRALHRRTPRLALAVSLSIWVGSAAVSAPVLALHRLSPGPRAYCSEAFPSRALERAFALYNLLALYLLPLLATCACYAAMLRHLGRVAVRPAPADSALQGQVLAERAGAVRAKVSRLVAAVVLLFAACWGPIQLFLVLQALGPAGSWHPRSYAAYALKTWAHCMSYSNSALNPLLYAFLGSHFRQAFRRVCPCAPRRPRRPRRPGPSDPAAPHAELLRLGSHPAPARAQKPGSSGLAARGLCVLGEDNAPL
Compound,activation,Potency
O=C(O)CCC(=O)Nc1ccc(S(=O)(=O)Nc2nccs2)cc1,-2.68% [at 35.3 µM] (inactive),
CC(C)(c1cc(Br)c(OCC(Br)CBr)c(Br)c1)c1cc(Br)c(OCC(Br)CBr)c(Br)c1 (stereo not given),-0.179% [at 35.3 µM] (inactive),
FC(F)(F)c1cccc(Cl)c1,0.5% (inactive),
CC(=O)OCCC1CCCCC1,1.81% (inactive),
C=CC(=O)O[C@H]1C[C@@H]2CC[C@@]1(C)C2(C)C,1.17% (inactive),
Cn1c(=O)c2c(ncn2C)n(C)c1=O,,inactive
COc1c2ccoc2cc2oc(=O)ccc12,,inactive
Clc1ccccc1C(c1ccccc1)(c1ccccc1)n1ccnc1,1.12% (inactive),
O=C1c2ccccc2CCc2ccccc21,,inactive
CCCCCCCCCCCCCC[P+](CCCC)(CCCC)CCCC,,inactive
Cn1cnc2c(F)c(Nc3ccc(Br)cc3Cl)c(C(=O)NOCCO)cc21,0.842% [at 35.3 µM] (inactive),
Cc1cc(C)c(N)c(Cl)c1,-2.85% (inactive),
O=S(=O)(O)c1cccc2c(S(=O)(=O)O)cccc12,-0.371% (inactive),
O=C(O)c1cccc(Cl)c1Cl,-0.782% (inactive),
CCCCc1ccc2cccc(S(=O)(=O)O)c2c1,0.29% (inactive),
O=C1CC(c2ccc(Cl)cc2)CC(=O)N1,-2.01% [at 35.3 µM] (inactive),
CC1(C)C2=CCCC(C)(C)[C@]23CC[C@H]1C3,-2.38% (inactive),
C=CCCCCCCCCCCCC,1.45% (inactive),
CCCCC(CC)COP(=O)(OCC(CC)CCCC)OCC(CC)CCCC (stereo not given),,inactive
C=CC(C)(O)CC/C=C(/C)CCC=C(C)C (stereo not given),5.37% (inactive),

Compound,activation,Potency
CCOC(=O)C(C)C(C)=O (stereo not given),-0.975% (inactive),
C1=COCCC1,-2.25% (inactive),
CCCCCCCCSCCO,5.23% (inactive),
CCCC1O[C@@H]2C[C@H]3[C@@H]4CCC5=CC(=O)C=C[C@]5(C)[C@H]4[C@@H](O)C[C@]3(C)[C@]2(C(=O)CO)O1 (stereo not given in full),0.206% (inactive),
CCOC(OCC)OCC,0.883% (inactive),
COc1cccc(OC)c1C(=O)O,-0.666% (inactive),
C=CC(=O)OCCCCCCCC,3.94% (inactive),
COc1ccc(-c2coc3cc(O)cc(O)c3c2=O)cc1,,inactive
CC[C@H]1CN2CCc3cc(OC)c(OC)cc3[C@@H]2C[C@@H]1C[C@H]1NCCc2cc(OC)c(OC)cc21,,inactive
CSc1ccc(C(=O)c2[nH]c(=O)[nH]c2C)cc1,-0.668% [at 35.3 µM] (inactive),
CC(=O)N1CCN(c2ccc(O)cc2)CC1,-0.977% [at 35.3 µM] (inactive),
O=C1C=CC(=O)O1,-1.63% (inactive),
N#C[C@@H]1C[C@@H]2C[C@@H]2N1C(=O)[C@@H](N)C12CC3CC(CC(O)(C3)C1)C2,-0.772% [at 35.3 µM] (inactive),
CC(=O)OCC(=O)[C@@]1(O)CC[C@H]2[C@@H]3CCC4=CC(=O)C=C[C@]4(C)[C@H]3[C@@H](O)C[C@@]21C,1.95% [at 35.3 µM] (inactive),
Fc1c(F)c(F)c(Br)c(F)c1F,-0.588% (inactive),
COc1nc(C)nc(NC(=O)NS(=O)(=O)c2ccccc2OCCCl)n1,-4.06% (inactive),
c1ccsc1,-0.302% (inactive),
CCCCCC(=O)CC,1.99% (inactive),
O=C(O)c1cc(N=Nc2ccc(S(=O)(=O)Nc3ccccn3)cc2)ccc1O,,inactive
CCOC(=O)CCC(C)=O,0.367% (inactive),
